PubChem BioAssay
Records with an inconclusive call do not appear. Calls of active or inactive are those of the source.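 The calls were made as follows, unless noted: active = viability increase at or above a cutoff of the median across tested compounds plus 3 SD (cut at about 8.5% in these data, passing the limit was not always enough); inconclusive = some gains above the cutoff, reason not given; inactive = the rest.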

Assays:
[1] = reducers of endogenous Her2 protein level, primary screen, SKBR3 breast tumor cells, AlphaScreen, ATP viability (AID 461;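 active = Her2 level under about 52% in both replicate screens, with viability over 70% of control, limit read from the data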;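 as to Her2 level: lower value means less Her2 protein in the cells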;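 as to viability: percent of carrier control wells set as 100% viability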); conditions: 18-24 h, measured here: SKBR3 viability, ATP luminescence, at 10 µM
[2] = target: Receptor tyrosine-protein kinase erbB-2 (Homo sapiens) (UniProt P04626); assay: as above; conditions: 18-24 h, at 10 µM, stronger effect = lower value
[3] = SK-BR-3 cell growth inhibitors, pilot screen, 24 h, human (AID 572;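 active = viability at or below 10% of carrier control in both of two separate runs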;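 also: compound exposure lasted between 18 and 24 h rather than exactly 24 h; 100% = carrier-treated control wells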); conditions: SK-BR-3 viability, CellTiter-Glo luminescence, at 10 µM, stronger effect = lower value
[4] = HUVEC growth inhibition – cell-based, human, primary screen (AID 575;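 active = viability at or below 30% in both replicate assays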;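 also: 100% = median of untreated cell wells with 0.1% DMSO on each plate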); conditions: HUVEC proliferation, CellTiter-Glo luminescence, 72 h; at 10 µM; stronger effect = lower value
[5] = growth inhibitors of H69AR lung tumor, primary screen, human, duplicate replicates (AID 580;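 active = viability at or under a set limit in both replicates, limit being median viability minus 3 SD, cut at about 48% in these data, passing the limit was not always enough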;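 also: 100% = mean luminescence of untreated wells and 0% = no signal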); conditions: H69AR lung tumor cells viability, ATP luminescence, 72 h; at 10 µM; stronger effect = lower value
[6] = reversal of MRP1-mediated doxorubicin resistance, pilot screen, H69AR cells, doxorubicin co-treatment (AID 601;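 active = viability loss from added drug above about 55%, and viability with drug at most 40%, in both replicates, limit read from the data, passing the limit was not always enough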); conditions: CellTiter-Glo, 72 h, at 10 µM; for differential viability (reversal): stronger effect = higher value
[7] = 384-well plate pilot, post-Golgi transport modulator project, inhibition of yeast transport mutant growth (AID 636; in the data active = inhibition above about 31%); conditions: absorbance 615 nm, about 18 h, stronger effect = higher value
[8] = growth suppression of yeast trafficking mutant, preliminary HTS, modulators of trafficking downstream of Golgi apparatus project, 1536-format plate, OD 615 nm (AID 637; in the data active = inhibition above about 30%); conditions: yeast transport mutant growth, absorbance 615 nm, 18 h; stronger effect = higher value
[9] = OD615 S. cerevisiae growth inhibition, permissive medium, pilot counter-assay, permissive growth control for S. cerevisiae lifespan shortening project (AID 705;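 active = growth inhibition above 25% in both replicates, a cutoff set 3 SD above the mean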); conditions: OD615, 24 h, at 10 µM, stronger effect = higher value
[10] = Restrictive medium S. cerevisiae growth inhibition, OD615, pilot screen of yeast lifespan reduction project, restrictive growth control (AID 706;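 active = growth inhibition above a set limit, 3 SD over mean compound inhibition, in both replicates, cut at about 43% in these data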;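 also: modified DeaD lifespan yeast strain shifted to restrictive glucose medium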); conditions: OD615, 48 h, at 10 µM, stronger effect = higher value
[11] = viability gain of MRP-1-high H69AR cells under doxorubicin, pilot screen, MRP-1 activator project, CellTiter-Glo, duplicate (AID 807); conditions: H69AR viability with doxorubicin, CellTiter-Glo luminescence; at 10 µM; stronger effect = higher value;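 also: compound pretreatment 18-22 h then 72 h combined with doxorubicin; 0% = doxorubicin alone and 100% = vehicle without doxorubicin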
[12] = growth suppression of beta-catenin knockout HCT116, pilot screen, human colon tumor cells (AID 823;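 active = cell viability at or below a set limit in both duplicate runs, the limit being the all-compound median minus 4 SD, cut at about 23% in these data, passing the limit was not always enough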;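 also: 0% = wells killed by 20 µM Hyamine and 100% = untreated DMSO cell wells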); conditions: CellTiter-Glo, 60 h, at 10 µM, stronger effect = lower value
[13] = growth suppression of PTEN-deleted HCT116, pilot screen, cell-based, HCT116 clonal line, CellTiter-Glo (AID 824;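 active = viability at or below 27.92% in each of two runs, the all-compound median minus 4 SD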;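 also: 0% = 20 µM Hyamine control and 100% = vehicle cell control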); conditions: 60 h, at 10 µM, stronger effect = lower value
[14] = inhibitors of the yeast RAM network, pilot screen, dse1pr::URA3 reporter, 5-FOA selection (AID 869;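 active = inhibition over a set limit, the all-compound mean plus 3 SD, in both replicate runs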;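 also: 0% = DMSO wells with no growth and 100% = 10 µM 1-NA-PP1 with full growth; RAM network block rescues cells from 5-FOA so hits raise OD615 growth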); conditions: S. cerevisiae dse1pr::URA3 5-FOA growth, OD615, 2 d; at 10 µM; stronger effect = higher value; strain carries analog-sensitive mutant Cbk1 kinase
[15] = RAM signaling pathway blockade in yeast – S. cerevisiae, Pdr1DBD-CYC8 efflux-inhibited sensitized strain, primary screen (AID 1298;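 active = RAM network inhibition above 8.4% in each of two replicates, 3 SD over the compound average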;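 also: 0% = DMSO untreated cells without growth and 100% = 10 µM 1-NA-PP1 full growth; higher means more yeast growth rescued from 5-FOA killing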); conditions: S. cerevisiae cbk1-as DSE1-URA3 strain, 5-FOA growth OD615, 2 d; at 50 µM; stronger effect = higher value
[16] = H69AR cells + 2 uM doxorubicin, measured here: viability with 2 uM doxorubicin, stronger effect = lower value
[17] = H69AR cells, compound alone cytotoxicity

Chain of Receptor tyrosine-protein kinase erbB-2 (Homo sapiens) (P04626 whole entry, looked up): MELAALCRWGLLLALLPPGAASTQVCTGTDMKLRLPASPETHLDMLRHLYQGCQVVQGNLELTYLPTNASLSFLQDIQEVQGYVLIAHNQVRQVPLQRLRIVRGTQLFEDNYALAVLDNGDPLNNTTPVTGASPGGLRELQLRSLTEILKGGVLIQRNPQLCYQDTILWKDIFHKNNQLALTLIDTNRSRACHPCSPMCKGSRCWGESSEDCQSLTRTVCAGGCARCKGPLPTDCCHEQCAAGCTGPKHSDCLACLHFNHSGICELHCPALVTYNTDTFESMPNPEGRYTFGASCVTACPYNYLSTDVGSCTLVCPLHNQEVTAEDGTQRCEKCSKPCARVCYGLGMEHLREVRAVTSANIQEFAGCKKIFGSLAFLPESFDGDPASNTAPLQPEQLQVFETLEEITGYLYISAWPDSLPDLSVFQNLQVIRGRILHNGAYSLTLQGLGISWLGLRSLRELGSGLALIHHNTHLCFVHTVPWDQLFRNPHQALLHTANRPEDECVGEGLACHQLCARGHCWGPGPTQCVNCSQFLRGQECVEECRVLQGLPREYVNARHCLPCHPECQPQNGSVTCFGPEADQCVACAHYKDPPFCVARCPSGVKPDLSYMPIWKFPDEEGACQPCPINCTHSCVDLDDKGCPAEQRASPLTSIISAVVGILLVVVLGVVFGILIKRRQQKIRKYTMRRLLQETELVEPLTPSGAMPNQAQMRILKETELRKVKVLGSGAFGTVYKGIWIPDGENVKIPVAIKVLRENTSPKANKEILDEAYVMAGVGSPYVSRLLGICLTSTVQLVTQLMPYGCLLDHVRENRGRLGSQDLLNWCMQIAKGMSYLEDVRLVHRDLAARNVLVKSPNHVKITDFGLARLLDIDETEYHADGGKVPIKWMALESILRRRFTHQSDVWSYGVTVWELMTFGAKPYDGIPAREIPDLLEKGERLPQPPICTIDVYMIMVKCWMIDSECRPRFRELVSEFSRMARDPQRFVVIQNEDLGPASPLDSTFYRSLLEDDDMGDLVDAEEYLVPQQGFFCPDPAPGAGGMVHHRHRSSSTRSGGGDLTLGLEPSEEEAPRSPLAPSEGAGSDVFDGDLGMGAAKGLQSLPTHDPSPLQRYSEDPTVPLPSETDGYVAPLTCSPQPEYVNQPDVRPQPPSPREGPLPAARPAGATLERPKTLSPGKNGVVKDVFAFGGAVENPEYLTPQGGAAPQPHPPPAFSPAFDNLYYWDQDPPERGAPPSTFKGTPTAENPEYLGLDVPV

CC(C)(C)SCCNC(=O)COc1ccc(Cl)cc1
89.4%: viability [6, 16]
109%: viability [6, 17]
94.5%: viability [1]
inactive: Her2 level [2] 90% | viability [3] 94.5% | viability [4] 113% | viability [5] 109% | differential viability (reversal) ([6]; H69AR cells + 2 uM doxorubicin) 19.5% | inhibition [7] -6.89% | inhibition [8] 4.1% | growth inhibition [9] -8.49% | growth inhibition [10] -12% | viability increase [11] 0.22% | viability [12] 96.2% | viability [13] 96.9% | inhibition [14] -0.23% | RAM network inhibition [15] 4.53%

O=C(CS(=O)(=O)Cc1ccccc1)Nc1nc2ccccc2s1
92.1%: viability [6, 17]
inactive: Her2 level [2] 85% | viability [3] 104% | viability [4] 89.2% | viability [5] 92.1% | differential viability (reversal) ([6]; H69AR cells + 2 uM doxorubicin) -3.83% | inhibition [7] -0.13% | inhibition [8] 0.32% | growth inhibition [9] -13.1% | growth inhibition [10] -17.7% | viability increase [11] -0.52% | viability [12] 101% | viability [13] 97.1% | inhibition [14] 4.3% | RAM network inhibition [15] 7.64%
104%: viability [1]
95.9%: viability [6, 16]

COCCOC(=O)c1[nH]c2c(c1C)C(=O)CC(c1ccco1)C2 (stereo not drawn)
85%: viability [1]
23.6%: viability [6, 17]
inactive: Her2 level [2] 71.5% | viability [3] 85% | viability [4] 57% | differential viability (reversal) ([6]; H69AR cells + 2 uM doxorubicin) -37.2% | inhibition [7] 0.64% | inhibition [8] 5.67% | growth inhibition [9] -16% | growth inhibition [10] -15.1% | viability increase [11] -4.07% | inhibition [14] 2.79% | RAM network inhibition [15] 2.52%
active: viability [5] 23.6% | viability [12] 18.9% | viability [13] 23.9%
60.9%: viability [6, 16]

CCCCN(C)C(=O)c1cn(C)c2ccc(S(=O)(=O)N(C)C)cc2c1=O
96%: viability [1]
inactive: Her2 level [2] 102% | viability [3] 96% | viability [4] 102% | viability [5] 102% | differential viability (reversal) ([6]; H69AR cells + 2 uM doxorubicin) 6.23% | inhibition [7] 0.13% | inhibition [8] -4.5% | growth inhibition [9] -3.25% | growth inhibition [10] 3.02% | viability increase [11] 0.32% | viability [12] 100% | viability [13] 108% | inhibition [14] 0.805% | RAM network inhibition [15] 2.99%
102%: viability [6, 17]
95.5%: viability [6, 16]

CCOCCCNC(=O)Cn1cc2c(n1)CCCCC2
114%: viability [1]
inactive: Her2 level [2] 104% | viability [3] 114% | viability [4] 109% | viability [5] 103% | differential viability (reversal) ([6]; H69AR cells + 2 uM doxorubicin) 6.04% | inhibition [7] 1.03% | inhibition [8] 2.67% | growth inhibition [9] -3.18% | growth inhibition [10] -3.17% | viability increase [11] -0.62% | viability [12] 100% | viability [13] 99.9% | inhibition [14] 2.07% | RAM network inhibition [15] 3.72%
103%: viability [6, 17]
96.8%: viability [6, 16]

Cc1ccc(-c2noc(CN3C(C)CCCC3C)n2)cc1 (stereo not drawn)
89.3%: viability [6, 17]
93.5%: viability [1]
83.7%: viability [6, 16]
inactive: Her2 level [2] 100% | viability [3] 93.5% | viability [4] 114% | viability [5] 89.3% | differential viability (reversal) ([6]; H69AR cells + 2 uM doxorubicin) 5.67% | inhibition [7] -3.73% | inhibition [8] 2.33% | growth inhibition [9] -3.56% | growth inhibition [10] 4.79% | viability increase [11] 3.23% | viability [12] 98.8% | viability [13] 95.9% | inhibition [14] 0.67% | RAM network inhibition [15] 4.84%

CCOc1cc(C2C3=C(CCCC3=O)N(C)C3=C2C(=O)CCC3)cc(Cl)c1O
106%: viability [1]
91.5%: viability [6, 16]
104%: viability [6, 17]
inactive: Her2 level [2] 74.5% | viability [3] 106% | viability [4] 105% | viability [5] 104% | differential viability (reversal) ([6]; H69AR cells + 2 uM doxorubicin) 12.8% | inhibition [7] -6.35% | inhibition [8] 0.49% | growth inhibition [9] -11.5% | growth inhibition [10] -16.7% | viability increase [11] 2.27% | viability [12] 96.1% | viability [13] 95.8% | inhibition [14] 1.12% | RAM network inhibition [15] 4.21%

C=CCn1c(=O)n(CCOC)c(=O)c2sc3ccccc3c21
86.8%: viability [6, 17]
inactive: Her2 level [2] 105% | viability [3] 85% | viability [4] 87.4% | viability [5] 86.8% | differential viability (reversal) ([6]; H69AR cells + 2 uM doxorubicin) -13.7% | inhibition [7] -0.53% | inhibition [8] 4.33% | growth inhibition [9] -13.3% | growth inhibition [10] -5.77% | viability increase [11] -4.03% | viability [12] 89.9% | viability [13] 86.7% | inhibition [14] 0.25% | RAM network inhibition [15] 1.71%
85%: viability [1]
100%: viability [6, 16]

Cn1c(=O)oc2cc(S(=O)(=O)NC3CCN(Cc4ccccc4)CC3)ccc21
103%: viability [1]
inactive: Her2 level [2] 96% | viability [3] 103% | viability [4] 90.9% | viability [5] 108% | differential viability (reversal) ([6]; H69AR cells + 2 uM doxorubicin) 14.4% | inhibition [7] -0.51% | inhibition [8] -1.17% | growth inhibition [9] -5.47% | growth inhibition [10] -3.98% | viability increase [11] -1.57% | viability [12] 92% | viability [13] 94.7% | inhibition [14] 1.28% | RAM network inhibition [15] 3.24%
93.2%: viability [6, 16]
108%: viability [6, 17]
